Source: PubChem BioAssay (NCI)
This is part of a sample that, as a whole, favours compounds with a hit. Of some 79,000 tested, about 15% had one in any assay. Calls of active or inactive are those of the source. No stated cut-off is given here; in the data, active means growth inhibition above about 70%; inactive means the rest.

Assays:
[1] = NCI Yeast Anticancer Drug Screen. Data for the rad52 strain (AID 147);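 further: 0% = growth of vehicle-treated control cultures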; conditions: S. cerevisiae rad52 mutant growth inhibition, active compounds read high
Outline: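 Here a repair-compromised yeast strain receives each compound; its growth is then quantified and normalised to vehicle-only controls.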

[2] = NCI Yeast Anticancer Drug Screen. Data for the wt1 strain (AID 149);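 further: 0% = growth of vehicle-treated wt1 cultures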; conditions: S. cerevisiae wt1 strain (SPY 50644) growth inhibition, active compounds read high
Outline: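 Using yeast strain wt1, compound-induced growth inhibition was determined against vehicle-treated cultures.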

[3] = NCI Yeast Anticancer Drug Screen. Data for the rad50EPP+ strain (AID 151);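 further: 0% = growth of vehicle-treated control cultures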; conditions: S. cerevisiae rad50 mutant strain, active compounds read high
Outline: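 Read-out is yeast growth inhibition relative to vehicle; cells used were the rad50EPP+ strain.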

[4] = NCI Yeast Anticancer Drug Screen. Data for the mgt1 strain (AID 153); conditions: S. cerevisiae mgt1 mutant growth inhibition, active compounds read high
Outline: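 Measured: inhibition of mgt1 yeast growth by compound, normalized to vehicle-treated cultures.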

[5] = NCI Yeast Anticancer Drug Screen. Data for the rad50 strain (AID 155);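 further: 0% = growth of vehicle-only cultures of the same strain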; conditions: S. cerevisiae rad50 strain growth inhibition, active compounds read high
Outline: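 Relative growth inhibition (compound vs vehicle) was measured in yeast with a defined repair-gene alteration.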

[6] = NCI Yeast Anticancer Drug Screen. Data for the mec2-1 strain (AID 157); conditions: S. cerevisiae mec2-1 strain, active compounds read high
Outline: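 Using mec2-1 yeast: add compound, measure growth, express inhibition versus vehicle-treated cultures.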

[7] = NCI Yeast Anticancer Drug Screen. Data for the rad14 strain (AID 159);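 further: 0% = growth of vehicle-treated control cultures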; conditions: S. cerevisiae rad14 strain growth inhibition, active compounds read high
Outline: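 Screen for anticancer potential: a yeast strain altered in DNA damage repair is grown with compound, and reduced growth is quantified against vehicle controls.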

[8] = NCI Yeast Anticancer Drug Screen. Data for the sgs1 mgt1 strain (AID 161);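 further: 0% = growth of cultures given vehicle only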; conditions: S. cerevisiae sgs1 mgt1 strain, active compounds read high
Outline: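 This yeast growth screen uses a strain with defined DNA-repair lesions; compound-treated growth is compared with vehicle-treated growth.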

[9] = NCI Yeast Anticancer Drug Screen. Data for the CLN2oe strain (AID 163);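 further: 0% = growth of vehicle-only control cultures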; conditions: S. cerevisiae CLN2oe strain, active compounds read high
Outline: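 Whole-cell yeast growth assay. A strain engineered for altered cell-cycle control received compound, and inhibition relative to vehicle-treated cultures was recorded.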

[10] = NCI Yeast Anticancer Drug Screen. Data for the cln2 rad14 strain (AID 165);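 further: 0% = growth equal to vehicle treated cultures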; conditions: S. cerevisiae cln2 rad14 strain, active compounds read high
Outline: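 Yeast strain cln2 rad14, bearing defects in cell cycle control and DNA repair, serves as the test system; values reflect growth inhibition compared with vehicle.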

[11] = NCI Yeast Anticancer Drug Screen. Data for the bub3 strain (AID 167); conditions: S. cerevisiae bub3 mutant strain, active compounds read high
Outline: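 Screening used yeast with an engineered genetic alteration affecting cell cycle control. Compound-exposed cultures were compared with vehicle cultures, and reduced growth was taken as inhibition.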

[12] = NCI Yeast Anticancer Drug Screen. Data for the wt2 strain (AID 169);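 further: 0% = growth of vehicle-treated yeast cultures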; conditions: S. cerevisiae wt2 strain growth inhibition, active compounds read high
Outline: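 Treated yeast vs. vehicle-treated yeast: growth inhibition determined.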

[13] = NCI Yeast Anticancer Drug Screen. Data for the mlh1 strain (AID 171);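 further: 0% = growth of vehicle-treated control cultures of the same strain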; conditions: S. cerevisiae mlh1 strain growth inhibition, active compounds read high
Outline: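 A yeast strain with a defined genetic lesion serves as the test organism. Cultures receive compound or vehicle, and growth is measured.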

[14] = NCI Yeast Anticancer Drug Screen. Data for the sgs1 strain (AID 173);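 further: 0% = growth of vehicle-only control cultures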; conditions: S. cerevisiae sgs1 mutant, active compounds read high
Outline: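 A genetically defined yeast mutant is incubated with the test compound, and its growth is compared to that of the same strain given vehicle.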

[15] = NCI Yeast Anticancer Drug Screen. Data for the mlh1 rad18 strain (AID 175); conditions: S. cerevisiae mlh1 rad18 strain growth inhibition, active compounds read high
Outline: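 Steps: expose repair-defective yeast to compound; measure growth; express inhibition against vehicle-treated controls.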

[16] = NCI Yeast Anticancer Drug Screen. Data for the rad18 strain (AID 177); conditions: S. cerevisiae rad18 mutant growth inhibition, active compounds read high
Outline: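 Measured value is growth inhibition of a yeast strain bearing a DNA repair alteration, referenced to vehicle-treated cells.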

[17] = at 5.0 µM (retest, dose inferred, filed as 0.5)
[18] = at 50.0 µM (retest, dose inferred, filed as 5.0)

Measured: growth inhibition

Cc1c2cc[n+](CCO)cc2c(C)c2c1[nH]c1ccc(O)cc12
active: [1]; at 11.0 µM 80% | [1]; at 33.0 µM 91% | [1]; at 100.0 µM 91% | [3]; at 100.0 µM 83% | [5]; at 11.0 µM 89% | [5]; at 33.0 µM 94% | [5]; [18] 93% | [5]; at 50.0 µM 80.5% | [5]; at 100.0 µM 95% | [15]; at 50.0 µM 72.6%
inactive: [1]; at 1.2 µM 25% | [1]; at 3.7 µM 53% | [2]; at 1.2 µM 8% | [2]; at 3.7 µM 12% | [2]; at 11.0 µM 1% | [2]; at 33.0 µM 11% | [2]; at 100.0 µM 13% | [3]; at 1.2 µM 25% | [3]; at 3.7 µM 57% | [3]; at 11.0 µM 59% | [3]; at 33.0 µM 68% | [4]; at 1.2 µM 22% | [4]; at 3.7 µM 26% | [4]; at 11.0 µM 28% | [4]; at 33.0 µM 35% | [4]; at 100.0 µM 45% | [5]; at 1.2 µM 35% | [5]; at 3.7 µM 68% | [5]; [17] 47% | [6]; at 1.2 µM 22% | [6]; at 3.7 µM 28% | [6]; [17] 15% | [6]; at 11.0 µM 30% | [6]; at 33.0 µM 48% | [6]; [18] 36% | [6]; at 50.0 µM 36.7% | [6]; at 100.0 µM 52% | [7]; at 1.2 µM 4% | [7]; at 3.7 µM 9% | [7]; at 11.0 µM 3% | [7]; at 33.0 µM 19% | [7]; at 100.0 µM 29% | [8]; [17] 12% | [8]; [18] 35% | [8]; at 50.0 µM -1.6% | [9]; at 1.2 µM -11% | [9]; at 3.7 µM -32% | [9]; at 11.0 µM -17% | [9]; at 33.0 µM -9% | [9]; at 100.0 µM 3% | [10]; [17] 13% | [10]; [18] 15% | [10]; at 50.0 µM 7.55% | [11]; at 1.2 µM 6% | [11]; at 3.7 µM 9% | [11]; [17] 7% | [11]; at 11.0 µM 10% | [11]; at 33.0 µM 24% | [11]; [18] 33% | [11]; at 50.0 µM 1.35% | [11]; at 100.0 µM 28% | [12]; at 1.2 µM -8% | [12]; at 3.7 µM -6% | [12]; at 11.0 µM -4% | [12]; at 33.0 µM -9% | [12]; at 100.0 µM -10% | [13]; at 1.2 µM 25% | [13]; at 3.7 µM 32% | [13]; at 11.0 µM 41% | [13]; at 33.0 µM 42% | [13]; at 100.0 µM 47% | [14]; at 1.2 µM 18% | [14]; at 3.7 µM 19% | [14]; at 11.0 µM 17% | [14]; at 33.0 µM 25% | [14]; at 100.0 µM 42% | [15]; [17] 13% | [15]; [18] 36% | [16]; at 1.2 µM 20% | [16]; at 3.7 µM 20% | [16]; at 11.0 µM 19% | [16]; at 33.0 µM 40% | [16]; at 100.0 µM 49%

CC(C)C(c1ccccc1)c1ccccc1
inactive: [1]; at 1.2 µM 4% | [1]; at 3.7 µM 9% | [1]; at 11.0 µM 9% | [1]; at 33.0 µM 8% | [2]; at 1.2 µM -1% | [2]; at 3.7 µM -1% | [2]; at 11.0 µM 0% | [2]; at 33.0 µM -2% | [2]; at 100.0 µM 49% | [3]; at 1.2 µM 3% | [3]; at 3.7 µM 6% | [3]; at 11.0 µM 14% | [3]; at 33.0 µM 43% | [4]; at 1.2 µM 0% | [4]; at 3.7 µM 0% | [4]; at 11.0 µM -1% | [4]; at 33.0 µM -6% | [4]; at 100.0 µM 55% | [5]; at 1.2 µM 1% | [5]; at 3.7 µM 18% | [5]; [17] -144% | [5]; at 11.0 µM 9% | [5]; at 33.0 µM 10% | [5]; at 50.0 µM 10% | [6]; at 1.2 µM 2% | [6]; at 3.7 µM 3% | [6]; [17] -50% | [6]; at 11.0 µM -10% | [6]; at 33.0 µM 1% | [6]; [18] -32% | [6]; at 50.0 µM 49.4% | [7]; at 1.2 µM -1% | [7]; at 3.7 µM -5% | [7]; at 11.0 µM 2% | [7]; at 33.0 µM 7% | [8]; [17] -54% | [8]; [18] -37% | [8]; at 50.0 µM 52.2% | [9]; at 1.2 µM -5% | [9]; at 3.7 µM -1% | [9]; at 11.0 µM 2% | [9]; at 33.0 µM 1% | [9]; at 100.0 µM 69% | [10]; [17] -52% | [10]; [18] -33% | [10]; at 50.0 µM 16% | [11]; at 1.2 µM -6% | [11]; at 3.7 µM 1% | [11]; [17] -67% | [11]; at 11.0 µM -4% | [11]; at 33.0 µM -4% | [11]; [18] 44% | [11]; at 50.0 µM -0.75% | [11]; at 100.0 µM 66% | [12]; at 1.2 µM -2% | [12]; at 3.7 µM -2% | [12]; at 11.0 µM -1% | [12]; at 33.0 µM 1% | [12]; at 100.0 µM 56% | [13]; at 1.2 µM 3% | [13]; at 3.7 µM 0% | [13]; at 11.0 µM 0% | [13]; at 33.0 µM 2% | [13]; at 100.0 µM 60% | [14]; at 1.2 µM -1% | [14]; at 3.7 µM -3% | [14]; at 11.0 µM -3% | [14]; at 33.0 µM -3% | [15]; [17] -113% | [15]; [18] -101% | [15]; at 50.0 µM 29.2% | [16]; at 1.2 µM 3% | [16]; at 3.7 µM -1% | [16]; at 11.0 µM 3% | [16]; at 33.0 µM 3% | [16]; at 100.0 µM 59%
active: [1]; at 100.0 µM 77% | [3]; at 100.0 µM 93% | [5]; [18] 70% | [5]; at 100.0 µM 93% | [6]; at 100.0 µM 99% | [7]; at 100.0 µM 70% | [14]; at 100.0 µM 99%

Cc1ccc(NC(=O)CCC(=O)C(C)C(=O)c2ccccc2)c(C)c1 (stereo unspecified)
active: [5]; [17] 91% | [5]; [18] 92%
inactive: [1]; at 1.2 µM 1% | [1]; at 3.7 µM 1% | [1]; at 11.0 µM 3% | [1]; at 33.0 µM 1% | [1]; at 100.0 µM -1% | [2]; at 1.2 µM -1% | [2]; at 3.7 µM -1% | [2]; at 11.0 µM -1% | [2]; at 33.0 µM -1% | [2]; at 100.0 µM -3% | [3]; at 1.2 µM -2% | [3]; at 3.7 µM 0% | [3]; at 11.0 µM 1% | [3]; at 33.0 µM 0% | [3]; at 100.0 µM 5% | [4]; at 1.2 µM 0% | [4]; at 3.7 µM 5% | [4]; at 11.0 µM 1% | [4]; at 33.0 µM 0% | [4]; at 100.0 µM -5% | [5]; at 1.2 µM 1% | [5]; at 3.7 µM -6% | [5]; at 11.0 µM 3% | [5]; at 33.0 µM 3% | [5]; at 50.0 µM -41.7% | [5]; at 100.0 µM -1% | [6]; at 1.2 µM -3% | [6]; at 3.7 µM -5%
